# What was measured:
# [1] = target: MAP/microtubule affinity-regulating kinase 3 (Homo sapiens) (UniProt P27448); conditions: at 1 µM;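 also: reported values are averaged percent inhibition of MARK3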
# [2] = target: T1, MAP/microtubule affinity-regulating kinase 4 (Homo sapiens) (UniProt Q96L34); conditions: at 0.1 µM
# T1 sequence (whole entry): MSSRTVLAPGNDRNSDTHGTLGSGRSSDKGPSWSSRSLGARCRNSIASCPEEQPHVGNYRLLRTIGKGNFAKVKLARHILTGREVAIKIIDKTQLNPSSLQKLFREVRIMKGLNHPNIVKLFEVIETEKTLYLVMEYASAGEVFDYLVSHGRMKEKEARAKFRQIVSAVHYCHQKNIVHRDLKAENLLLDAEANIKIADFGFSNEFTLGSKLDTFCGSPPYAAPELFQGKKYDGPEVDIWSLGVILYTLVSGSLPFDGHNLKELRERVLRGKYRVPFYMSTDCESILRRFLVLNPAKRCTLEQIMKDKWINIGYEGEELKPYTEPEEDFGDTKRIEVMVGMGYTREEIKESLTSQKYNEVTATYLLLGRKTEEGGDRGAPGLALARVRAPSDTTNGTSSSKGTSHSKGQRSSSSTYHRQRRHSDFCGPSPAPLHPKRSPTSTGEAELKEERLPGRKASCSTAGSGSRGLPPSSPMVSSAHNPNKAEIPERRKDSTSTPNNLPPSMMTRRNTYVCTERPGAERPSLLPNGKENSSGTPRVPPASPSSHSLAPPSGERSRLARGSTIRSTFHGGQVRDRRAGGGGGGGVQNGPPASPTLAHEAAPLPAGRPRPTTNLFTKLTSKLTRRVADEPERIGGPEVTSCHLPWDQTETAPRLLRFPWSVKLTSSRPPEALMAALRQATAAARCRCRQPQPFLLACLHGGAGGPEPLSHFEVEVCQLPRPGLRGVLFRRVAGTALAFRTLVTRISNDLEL
# [3] = target: T1, MAP/microtubule affinity-regulating kinase 4 (Homo sapiens); conditions: at 1 µM
# [4] = target: Maternal embryonic leucine zipper kinase (Homo sapiens) (UniProt Q14680); conditions: at 0.1 µM
# [5] = target: Maternal embryonic leucine zipper kinase (Homo sapiens) (UniProt Q14680); conditions: at 1 µM
# [6] = target: MAP kinase-interacting serine/threonine-protein kinase 1 (Homo sapiens) (UniProt Q9BUB5); conditions: at 0.1 µM
# [7] = target: MAP kinase-interacting serine/threonine-protein kinase 1 (Homo sapiens) (UniProt Q9BUB5); conditions: at 1 µM
# [8] = target: MAP kinase-interacting serine/threonine-protein kinase 2 (Homo sapiens) (UniProt Q9HBH9); conditions: at 0.1 µM
# [9] = target: MAP kinase-interacting serine/threonine-protein kinase 2 (Homo sapiens) (UniProt Q9HBH9); conditions: at 1 µM
# [10] = target: Serine/threonine-protein kinase MARK2 (Homo sapiens) (UniProt Q7KZI7); conditions: at 0.1 µM
# [11] = target: Serine/threonine-protein kinase MARK2 (Homo sapiens) (UniProt Q7KZI7); conditions: at 1 µM
# [12] = target: PAS domain-containing serine/threonine-protein kinase (Homo sapiens) (UniProt Q96RG2); conditions: at 0.1 µM
# [13] = target: PAS domain-containing serine/threonine-protein kinase (Homo sapiens) (UniProt Q96RG2); conditions: at 1 µM
# [14] = target: Phosphorylase b kinase gamma catalytic chain, skeletal muscle/heart isoform (Homo sapiens) (UniProt Q16816); conditions: at 0.1 µM
# [15] = target: Phosphorylase b kinase gamma catalytic chain, skeletal muscle/heart isoform (Homo sapiens) (UniProt Q16816); conditions: at 1 µM
# [16] = target: T2, Phosphorylase b kinase gamma catalytic chain, liver/testis isoform (Homo sapiens) (UniProt P15735); conditions: at 0.1 µM
# T2 sequence (whole entry): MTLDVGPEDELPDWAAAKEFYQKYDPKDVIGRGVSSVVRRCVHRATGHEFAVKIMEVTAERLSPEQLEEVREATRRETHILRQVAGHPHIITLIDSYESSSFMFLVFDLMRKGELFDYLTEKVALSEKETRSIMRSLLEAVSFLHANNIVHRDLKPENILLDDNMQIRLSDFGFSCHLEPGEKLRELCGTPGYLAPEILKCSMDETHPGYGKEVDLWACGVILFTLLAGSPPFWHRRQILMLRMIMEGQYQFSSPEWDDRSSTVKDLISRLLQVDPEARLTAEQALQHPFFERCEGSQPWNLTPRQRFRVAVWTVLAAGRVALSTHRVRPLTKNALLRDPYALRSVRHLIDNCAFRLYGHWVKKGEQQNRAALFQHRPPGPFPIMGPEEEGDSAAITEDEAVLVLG
# [17] = target: T2, Phosphorylase b kinase gamma catalytic chain, liver/testis isoform (Homo sapiens); conditions: at 1 µM
# [18] = target: Serine/threonine-protein kinase pim-1 (Homo sapiens) (UniProt P11309); conditions: at 0.1 µM
# [19] = target: Serine/threonine-protein kinase pim-1 (Homo sapiens) (UniProt P11309); conditions: at 1 µM
# [20] = target: Serine/threonine-protein kinase pim-2 (Homo sapiens) (UniProt Q9P1W9); conditions: at 0.1 µM;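 also: reported value is the mean percent inhibition of PIM2, measured in the GSK PKIS kinase inhibitor set screen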
# Chain of Serine/threonine-protein kinase pim-2 (Homo sapiens) (Q9P1W9 whole entry, looked up): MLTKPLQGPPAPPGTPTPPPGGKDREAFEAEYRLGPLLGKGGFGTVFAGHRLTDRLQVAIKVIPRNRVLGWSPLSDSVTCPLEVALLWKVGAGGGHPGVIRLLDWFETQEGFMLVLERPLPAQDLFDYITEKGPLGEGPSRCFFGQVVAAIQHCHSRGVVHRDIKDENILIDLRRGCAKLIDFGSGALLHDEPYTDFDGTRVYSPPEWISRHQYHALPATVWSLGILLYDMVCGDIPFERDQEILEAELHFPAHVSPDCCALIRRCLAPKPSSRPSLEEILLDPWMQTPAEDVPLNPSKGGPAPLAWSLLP
# Chain of MAP kinase-interacting serine/threonine-protein kinase 2 (Homo sapiens) (Q9HBH9 whole entry, looked up): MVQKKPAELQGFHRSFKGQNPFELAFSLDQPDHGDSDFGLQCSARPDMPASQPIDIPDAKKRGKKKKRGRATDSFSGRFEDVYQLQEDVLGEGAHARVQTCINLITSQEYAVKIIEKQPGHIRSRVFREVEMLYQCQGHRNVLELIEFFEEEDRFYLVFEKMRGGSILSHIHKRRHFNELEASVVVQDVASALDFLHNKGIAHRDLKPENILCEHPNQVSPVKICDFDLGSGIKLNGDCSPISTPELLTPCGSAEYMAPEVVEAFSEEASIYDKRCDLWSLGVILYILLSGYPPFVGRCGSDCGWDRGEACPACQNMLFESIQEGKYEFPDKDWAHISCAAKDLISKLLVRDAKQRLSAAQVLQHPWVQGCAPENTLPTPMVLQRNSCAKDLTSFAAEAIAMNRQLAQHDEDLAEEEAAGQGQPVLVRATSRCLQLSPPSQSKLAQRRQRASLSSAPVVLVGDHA
# Chain of MAP kinase-interacting serine/threonine-protein kinase 1 (Homo sapiens) (Q9BUB5 whole entry, looked up): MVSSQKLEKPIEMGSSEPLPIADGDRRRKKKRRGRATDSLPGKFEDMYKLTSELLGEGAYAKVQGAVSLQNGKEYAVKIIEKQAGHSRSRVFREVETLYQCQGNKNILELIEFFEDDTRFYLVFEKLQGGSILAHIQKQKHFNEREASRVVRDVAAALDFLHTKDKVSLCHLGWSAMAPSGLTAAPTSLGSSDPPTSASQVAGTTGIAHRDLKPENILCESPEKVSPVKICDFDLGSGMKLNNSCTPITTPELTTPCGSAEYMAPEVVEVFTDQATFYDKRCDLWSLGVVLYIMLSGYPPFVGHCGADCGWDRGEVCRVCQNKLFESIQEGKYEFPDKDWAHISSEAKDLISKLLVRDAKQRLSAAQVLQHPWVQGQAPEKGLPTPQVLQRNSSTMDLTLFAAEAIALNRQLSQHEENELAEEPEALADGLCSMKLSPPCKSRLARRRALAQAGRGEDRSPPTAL
# Chain of PAS domain-containing serine/threonine-protein kinase (Homo sapiens) (Q96RG2 whole entry, the tested form may be a part, canonical isoform): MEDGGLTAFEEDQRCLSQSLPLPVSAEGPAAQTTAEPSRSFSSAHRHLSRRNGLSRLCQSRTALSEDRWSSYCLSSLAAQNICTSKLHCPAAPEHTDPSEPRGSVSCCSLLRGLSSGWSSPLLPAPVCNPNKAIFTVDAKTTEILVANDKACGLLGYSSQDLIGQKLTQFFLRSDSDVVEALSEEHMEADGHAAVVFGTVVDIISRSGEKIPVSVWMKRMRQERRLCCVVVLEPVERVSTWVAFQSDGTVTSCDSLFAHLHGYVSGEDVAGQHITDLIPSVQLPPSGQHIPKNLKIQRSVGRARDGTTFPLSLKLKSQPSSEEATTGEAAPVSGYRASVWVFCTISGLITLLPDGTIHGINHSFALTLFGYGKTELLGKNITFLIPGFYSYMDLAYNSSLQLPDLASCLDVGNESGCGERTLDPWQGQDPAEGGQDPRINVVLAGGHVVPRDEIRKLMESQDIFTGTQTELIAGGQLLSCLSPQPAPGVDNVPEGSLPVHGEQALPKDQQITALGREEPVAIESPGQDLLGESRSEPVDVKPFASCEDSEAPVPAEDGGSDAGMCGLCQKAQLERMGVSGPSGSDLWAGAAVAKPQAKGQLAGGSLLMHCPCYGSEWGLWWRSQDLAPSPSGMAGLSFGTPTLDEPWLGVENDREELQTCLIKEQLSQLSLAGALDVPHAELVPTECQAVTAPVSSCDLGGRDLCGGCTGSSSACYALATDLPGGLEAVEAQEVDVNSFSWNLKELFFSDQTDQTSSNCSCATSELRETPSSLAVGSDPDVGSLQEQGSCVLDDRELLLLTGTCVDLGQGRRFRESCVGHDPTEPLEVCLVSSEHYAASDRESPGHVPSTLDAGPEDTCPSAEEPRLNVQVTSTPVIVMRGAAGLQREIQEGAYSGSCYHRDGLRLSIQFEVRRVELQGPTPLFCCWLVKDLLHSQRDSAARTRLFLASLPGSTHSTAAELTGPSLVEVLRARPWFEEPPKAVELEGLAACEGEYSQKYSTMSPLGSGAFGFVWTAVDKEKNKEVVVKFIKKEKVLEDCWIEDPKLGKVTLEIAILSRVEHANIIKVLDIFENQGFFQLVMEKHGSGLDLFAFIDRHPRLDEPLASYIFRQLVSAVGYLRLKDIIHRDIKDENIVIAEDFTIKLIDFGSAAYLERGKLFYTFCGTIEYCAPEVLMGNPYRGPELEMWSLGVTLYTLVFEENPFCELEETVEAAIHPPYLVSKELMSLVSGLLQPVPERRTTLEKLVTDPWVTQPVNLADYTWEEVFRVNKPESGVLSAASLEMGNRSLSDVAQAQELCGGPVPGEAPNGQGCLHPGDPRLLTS
# Chain of Serine/threonine-protein kinase MARK2 (Homo sapiens) (Q7KZI7 whole entry, the tested form may be a part): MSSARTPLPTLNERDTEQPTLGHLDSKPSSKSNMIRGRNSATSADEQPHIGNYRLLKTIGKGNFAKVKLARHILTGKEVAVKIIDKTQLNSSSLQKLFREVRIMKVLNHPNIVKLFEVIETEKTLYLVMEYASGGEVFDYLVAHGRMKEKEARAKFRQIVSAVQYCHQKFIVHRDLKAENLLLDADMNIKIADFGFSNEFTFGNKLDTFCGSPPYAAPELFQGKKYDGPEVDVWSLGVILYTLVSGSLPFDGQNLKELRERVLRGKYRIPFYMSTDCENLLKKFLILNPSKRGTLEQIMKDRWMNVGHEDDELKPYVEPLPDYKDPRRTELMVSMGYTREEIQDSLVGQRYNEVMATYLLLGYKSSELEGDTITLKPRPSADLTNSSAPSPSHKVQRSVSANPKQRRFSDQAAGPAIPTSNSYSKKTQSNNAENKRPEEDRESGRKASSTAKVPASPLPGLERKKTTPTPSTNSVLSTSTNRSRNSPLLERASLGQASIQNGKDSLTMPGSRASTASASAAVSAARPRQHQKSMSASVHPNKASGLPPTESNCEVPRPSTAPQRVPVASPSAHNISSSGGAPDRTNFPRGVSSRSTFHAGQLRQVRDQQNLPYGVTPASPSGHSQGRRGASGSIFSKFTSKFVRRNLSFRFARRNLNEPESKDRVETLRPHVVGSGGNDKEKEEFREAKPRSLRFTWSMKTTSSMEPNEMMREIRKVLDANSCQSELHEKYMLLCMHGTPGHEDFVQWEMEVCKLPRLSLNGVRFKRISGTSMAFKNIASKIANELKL
# Chain of MAP/microtubule affinity-regulating kinase 3 (Homo sapiens) (P27448 whole entry, looked up): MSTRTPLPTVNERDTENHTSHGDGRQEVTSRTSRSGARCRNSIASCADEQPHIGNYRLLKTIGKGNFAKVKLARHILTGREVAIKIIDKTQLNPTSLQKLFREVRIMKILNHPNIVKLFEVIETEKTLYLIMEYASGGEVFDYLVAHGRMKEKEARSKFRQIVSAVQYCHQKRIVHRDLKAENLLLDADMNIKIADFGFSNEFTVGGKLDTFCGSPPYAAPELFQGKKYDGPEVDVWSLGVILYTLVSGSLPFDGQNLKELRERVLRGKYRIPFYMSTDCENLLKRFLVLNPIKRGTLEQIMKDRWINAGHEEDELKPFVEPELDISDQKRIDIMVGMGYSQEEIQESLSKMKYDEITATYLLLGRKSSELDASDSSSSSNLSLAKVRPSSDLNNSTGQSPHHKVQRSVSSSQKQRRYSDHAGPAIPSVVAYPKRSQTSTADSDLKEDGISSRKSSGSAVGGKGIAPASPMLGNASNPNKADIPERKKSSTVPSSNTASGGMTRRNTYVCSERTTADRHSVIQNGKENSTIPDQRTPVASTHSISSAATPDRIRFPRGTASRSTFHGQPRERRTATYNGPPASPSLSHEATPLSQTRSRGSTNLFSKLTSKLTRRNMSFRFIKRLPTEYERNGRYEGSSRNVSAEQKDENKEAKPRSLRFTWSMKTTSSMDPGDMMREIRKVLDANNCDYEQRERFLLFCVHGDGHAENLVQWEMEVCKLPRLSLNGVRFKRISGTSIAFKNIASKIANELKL
# Chain of Phosphorylase b kinase gamma catalytic chain, skeletal muscle/heart isoform (Homo sapiens) (Q16816 whole entry, looked up, canonical isoform): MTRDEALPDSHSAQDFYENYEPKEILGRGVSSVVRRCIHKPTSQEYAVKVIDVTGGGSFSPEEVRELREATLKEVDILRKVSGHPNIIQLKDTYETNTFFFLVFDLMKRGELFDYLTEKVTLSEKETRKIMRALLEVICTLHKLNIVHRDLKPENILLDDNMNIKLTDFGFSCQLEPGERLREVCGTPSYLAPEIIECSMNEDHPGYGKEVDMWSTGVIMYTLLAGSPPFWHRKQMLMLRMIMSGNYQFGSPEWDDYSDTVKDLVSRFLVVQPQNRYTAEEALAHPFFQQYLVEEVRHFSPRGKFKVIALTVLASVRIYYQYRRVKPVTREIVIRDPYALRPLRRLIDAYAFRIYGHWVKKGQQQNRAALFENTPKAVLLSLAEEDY
# Chain of Serine/threonine-protein kinase pim-1 (Homo sapiens) (P11309 whole entry, looked up): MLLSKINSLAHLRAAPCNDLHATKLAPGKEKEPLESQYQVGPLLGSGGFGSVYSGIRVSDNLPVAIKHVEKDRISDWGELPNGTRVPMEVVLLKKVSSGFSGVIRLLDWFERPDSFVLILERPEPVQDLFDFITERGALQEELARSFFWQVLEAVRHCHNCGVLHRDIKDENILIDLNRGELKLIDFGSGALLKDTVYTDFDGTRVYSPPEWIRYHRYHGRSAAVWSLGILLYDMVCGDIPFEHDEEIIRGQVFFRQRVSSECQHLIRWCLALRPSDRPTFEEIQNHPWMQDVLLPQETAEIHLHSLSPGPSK
Compound,inhibition [1] [%],inhibition [2] [%],inhibition [3] [%],inhibition [4] [%],inhibition [5] [%],inhibition [6] [%],inhibition [7] [%],inhibition [8] [%],inhibition [9] [%],inhibition [10] [%],inhibition [11] [%],inhibition [12] [%],inhibition [13] [%],inhibition [14] [%],inhibition [15] [%],inhibition [16] [%],inhibition [17] [%],inhibition [18] [%],inhibition [19] [%],inhibition [20] [%]
COc1cc2ncnc(Nc3ccc(C)c(O)c3)c2cc1OC,6.46,1.47,4.13,5.67,8.15,6.8,30.9,3.13,15.8,2.85,0.64,-0.16,0.97,6.64,23.5,5.48,7.74,1.41,1.44,1.6
N#Cc1c(NC(=O)c2ccccc2F)sc2c1CCCC2,3.09,1.13,3.48,-3.26,-2.77,-0.78,-0.18,-0.06,2.26,-0.36,3.45,1.88,1.22,1.23,2.36,-2.2,-2.57,0.9,2.11,0.14
NS(=O)(=O)c1ccc(Nc2cc(-c3cccc(O)c3)n[nH]2)cc1,32.5,3.4,9.85,4.37,7.45,3.01,7.14,0.45,5.79,1.86,6.24,0.14,-1.99,3.73,12.8,6.63,6.34,-0.06,1.3,0.62
Cc1ccc2c(c1)/C(=N/Nc1ccc(S(N)(=O)=O)cc1)C(=O)N2,3.82,1.51,7.46,-0.41,6.27,0.02,0.54,-0.44,0,-0.42,4.44,0.38,0.32,1.32,11,1.11,0.07,0.77,0.99,0.28
OCc1ccc(-c2nc(-c3ccccn3)c(-c3ccc4c(c3)OCO4)[nH]2)cc1,4.42,1.75,2.19,6.02,4.4,2.65,2.54,0.41,0.09,1.8,2.05,0.83,-1.14,2.77,-6,5.91,2.21,0.78,0.98,0.72
c1ccc(Nc2ncc(-c3ccccc3)o2)cc1,4.02,2.77,4.32,5.53,9.84,1.77,3.22,0.51,4.71,0.14,2.64,-0.05,-0.71,2.61,10.9,6.62,6.17,1.47,3.45,-1.31
NC(=O)c1sc(-n2cnc3ccccc32)cc1OCc1ccccc1Br,5.83,1.43,5.23,4.71,10.1,2.14,11.7,0.25,4.3,1.95,6.32,-0.54,-0.07,2.76,6.49,4.32,5.93,0.2,3.08,-0.36
COC(=O)c1ccc2c(c1)C(=Cc1cc(Br)c(O)c(Br)c1)C(=O)N2,3.71,0.93,5.08,6.21,22.2,1.07,5.73,2.35,19,0.84,4.91,-1.3,-0.51,0.67,7.49,4.41,3.92,8.81,50.9,10.7
Cc1ccc(Nc2ccnc(Nc3cccc(C(N)=O)c3)n2)cc1O,12.5,1.68,6.22,2.96,7.7,2.87,13.4,2.08,16.7,0.4,3.99,0.66,0.18,1.96,10.4,4.75,6.26,0.14,1.49,-4.07
Oc1cccc(-c2nc(-c3ccccc3)[nH]c2-c2ccncc2)c1,6.43,1.16,2.71,4.46,5.5,5.55,25.6,1.57,14.8,-0.88,0.43,0.7,0.32,4.05,3.93,5.23,4.95,0.8,2.57,-0.34
CN(C)CCCn1c(-c2nonc2N)nc2cnccc21,3.45,2.41,3.46,6.89,20.1,1.87,5.5,0.54,-0.09,1.6,2.24,-0.11,-0.83,2.33,2.88,4.54,2.43,2.81,18.9,-0.04
CS(=O)(=O)Nc1cccc(-c2ccc3c(NC(=O)C4CC4)n[nH]c3c2)c1,6.61,1.87,3.42,0.93,4.3,2.34,13.5,0.41,3.39,-1.45,2.88,0.72,-0.4,3.02,6.04,2.36,-0.09,0.69,0.43,0.5
COC(=O)Nc1nc2cc(Oc3ccc(NC(=O)Nc4cccc(Br)c4)cc3)ccc2[nH]1,1.7,0.25,1.17,2.93,4.7,4.77,8.85,1.96,4.55,-0.39,0.27,0.17,1.67,3.04,4.55,3.62,2.45,-0.51,0.21,-0.42
